In PubChem BioAssay (NCATS):
Values joined by “and” are separate entries in the source; they are usually repeats but may differ in a detail not shown here. Equal entries are not always repeated. Results filed as inconclusive are left out. Active and inactive are the calls of the source. Unless noted, calls follow the shape of the dose curve; as a rule, active = well fitted curve in the direction sought with a large enough effect; inconclusive = small, poorly fitted or top-dose-only effect, or another doubt; inactive = no such curve, though single readings can be large; an effect the other way counts as inactive or inconclusive.

Experiments:
[1] = AP1 Signaling Pathway (AID 357; active = well fitted curve in either direction with a large enough effect, not every such curve was filed as active;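 also: ME-180 reporter cells stimulated with EGF at its EC50 level; % is scaled to controls: 0 for no effect and ±100 for the full control effect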)
How it was run: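 A ratiometric CCF4 readout (405 nm excitation; 460 and 530 nm emission) quantified AP-1-driven beta-lactamase in ME-180 cells after 5 h with compound and EC50 EGF; AC50 values were derived for activators and inhibitors.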

[2] = target: Cytochrome P450 1A2 (Homo sapiens) (UniProt P05177); assay: p450-cyp1a2 (AID 410; calls by dose curve;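 also: -100% = full effect of reference inhibitor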)
How it was run: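 O-Demethylation of luciferin 6' methyl ether by human CYP1A2 is monitored as luciferase luminescence. Substrate sits at Km (100uM); enzyme is 20nM. Values are scaled to 57 uM furafylline as maximal inhibition.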

[3] = NFAT Signaling Pathway (AID 444; active = well fitted curve in either direction with a large enough effect, not every such curve was filed as active;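 also: carbachol stimulus at about its EC50 of 1 µM final; % is scaled to controls: 0 for no effect and ±100 for the full control effect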); conditions: Jurkat NFAT-bla M1, carbachol, beta-lactamase ratio, 5 h; at 38 µM (top of the series)
How it was run: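 Jurkat cells carrying an NFAT-driven β-lactamase reporter and co-transfected muscarinic M1 receptor were treated with compound plus carbachol (1 uM final, an EC50 level) for 5 h at 37 °C. CCF4 loading followed for 1 h at RT; 460/530 nm ratio gave %activity.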

[4] = Stat Signaling Pathway (AID 446; active = well fitted curve in either direction with a large enough effect, not every such curve was filed as active;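 also: ME-180 cervical cancer cells given 40 pM IL-6 alongside compound; SIE-controlled beta-lactamase reporter measured as 460/530 nm FRET emission ratio; % is scaled to controls: 0 for no effect and ±100 for the full control effect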)
How it was run: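 Compound effects on IL-6-induced STAT reporter activity were measured in ME-180 cells. After overnight culture, cells were co-treated with 40 pM IL-6 for 5 hrs before beta-lactamase substrate loading at room temperature.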

[5] = target: Glucocorticoid receptor (Homo sapiens) (UniProt P04150); assay: GR-GFP Redistribution (AID 450;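 active = compounds whose dose series gives a full or clear partial fitted curve of increased nuclear translocation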; also: potency is read from the fitted curve at half-maximal effect); conditions: U2OS GR-GFP nuclear translocation, laser cytometry, 2 h
[6] = target: Glucocorticoid receptor (Homo sapiens) (UniProt P04150); assay: GR-EFC Redistribution (AID 451; calls by dose curve; also: potency is read from the fitted curve at half-maximal effect); conditions: CHO-K1 GR-EFC translocation, beta-gal luminescence, 2 h
How it was run: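 CHO-K1 cells stably expressing nuclear-localized β-gal enzyme acceptor and GR fused C-terminally to the enzyme donor fragment; ligand-driven nuclear translocation restores β-gal by complementation. Compounds titrated up to 46 uM final, 2 h at 37 °C; luminescence read.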

[7] = target: Mitogen-activated protein kinase 10 (Mus musculus) (UniProt Q61831); assay: JNK3 AlphaScreen Assay (AID 530; active = well fitted curve in either direction with a large enough effect, not every such curve was filed as active;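 also: kinase came from lysate of stimulated human HepG2 cells; signal reports phosphorylation of biotinylated GST-cJun 1-79 at Ser73 with 10 µM ATP; % is scaled to controls: 0 for no effect and ±100 for the full control effect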)
How it was run: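 Phosphorylation of biotinylated GST-cJun(1-79) at Ser73 is measured by AlphaScreen proximity luminescence. Enzyme is JNK3 in HepG2 lysates activated with interleukin-1beta and tumor necrosis factor alpha; ATP is 10 uM final.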

[8] = target: 3',5'-cyclic-AMP phosphodiesterase 4B (Homo sapiens) (UniProt Q07343); assay: qHTS Assay for Inhibitors of PDE-IV (AID 607; active = well fitted activation curve with a large enough effect in the main read-out, with a control signal flat, not every such curve was filed as active; also: % of control where 0% means no effect)
How it was run: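 ACTOne HEK293 cells carry a modified cAMP-gated CNG channel and express endogenous PDE4; plated 1000 cells/well, compounds up to 22.9 uM final. Membrane-potential dye fluorescence (ex 535/em 590) was read; parental cells received 10 uM forskolin + 100 uM RO 20-1724.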

[9] = target: Guanine nucleotide-binding protein G(i) subunit alpha-1 (Homo sapiens) (UniProt P63096); assay: qHTS Assay for Inhibitors of RGS12 GoLoco Motif Activity (Green Fluorophore) (AID 879);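 also: 0% = labeled peptide with Gαi1 and full inhibition = labeled peptide alone without protein; negative values mean loss of peptide binding seen as reduced polarization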
How it was run: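 A drop in FITC polarization marked displacement of the FITC-tagged RGS12 GoLoco peptide (10 nM) from Gαi1 (50 nM). Compounds were incubated 10 min at room temperature in Tris pH 7.5 buffer containing 150 mM NaCl, 0.1 mM GDP and 0.05% NP40; unlabeled peptide titration served as control.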

[10] = target: Cytochrome P450 2C9 (Homo sapiens) (UniProt P11712); assay: qHTS Assay for Inhibitors and Substrates of Cytochrome P450 2C9 (AID 883); also: % is scaled to controls: 0 for no effect and ±100 for the full control effect; nearly all actives have a fitted effect of over 60% in size
How it was run: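 Human CYP2C9 (10nM) hydroxylated Luciferin-H (100uM, at its KM) to luciferin in 25mM KPO4. Compound was preincubated 10 min at 37C, then NADPH regeneration started a 60 min reaction at 37C. Luminescence was read after detection reagent, normalized to 57uM sulphaphenazole.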

[11] = target: Cytochrome P450 2D6 (Homo sapiens) (UniProt P10635); assay: qHTS Assay for Inhibitors and Substrates of Cytochrome P450 2D6 (AID 891);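 also: luciferin methyl ether substrate demethylated by CYP2D6 with NADPH regeneration; % is scaled to controls: 0 for no effect and ±100 for the full control effect; nearly all actives have a fitted effect of over 60% in size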
How it was run: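 Luminescent read-out of luciferin formed by 5 nM human CYP2D6 demethylating 30 uM Luciferin-ME EGE (Km level) over 60 min at room temperature after NADPH regeneration addition. Data normalized to full inhibition by 1.43 uM quinidine.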

[12] = target: Cytochrome P450 2C19 (Homo sapiens) (UniProt P33261); assay: qHTS Assay for Inhibitors and Substrates of Cytochrome P450 2C19 (AID 899); also: % is scaled to controls: 0 for no effect and ±100 for the full control effect; nearly all actives have a fitted effect of over 60% in size
How it was run: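 Human CYP2C19 (5nM) with Luciferin-H EGE at 10uM (its KM) in 50mM KPO4 was preincubated with compound for 10 min at 37C. NADPH regeneration started a 60 min 37C reaction. Luciferin was read by luminescence, normalized to 57uM ketoconazole.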

[13] = qHTS Assay for Identification of Small Molecule Agonists for Thrombopoietin (TPO) Signaling Pathway (AID 917); also: % is scaled to controls: 0 for no effect and ±100 for the full control effect
How it was run: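 Stimulation at the TPO EC50 (26 pM final) was used to detect activators. Ba/F3 mouse cells bearing human TPO receptor and a luciferase reporter under the Glycoprotein IIb promoter were exposed to compounds for 24 hrs at 37 C.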

[14] = target: Muscarinic acetylcholine receptor M1 (Rattus norvegicus) (UniProt P08482); assay: qHTS Assay for Antagonists of Acetylcholine Muscarinic M1 Receptor: Kinetic Measurement of Intracellular Calcium Response (AID 943);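 also: Fluo-4 calcium signal as peak divided by basal fluorescence over 4 min; nearly all actives have a fitted effect of over 75% in size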
How it was run: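 Antagonism is measured as inhibition of the carbachol-evoked calcium rise in CHO cells transfected with rat M1. Cells are dye-loaded, exposed to compound for 10 min, then stimulated with 100 nM carbachol (EC80).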

[15] = target: Muscarinic acetylcholine receptor M1 (Rattus norvegicus) (UniProt P08482); assay: qHTS Assay for Antagonists of Acetylcholine Muscarinic M1 Receptor: Measurement of IP-One Response (AID 944); also: nearly all actives have a fitted effect of over 75% in size
How it was run: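 Antagonist mode with rat M1 receptor transfected into CHO cells. Compound is added first for 10 min, carbachol at its EC80 follows for 30 min, and lysis reagents then allow TR-FRET detection of accumulated IP1.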

[16] = target: Pyruvate kinase (Leishmania mexicana) (UniProt Q27686); assay: qHTS Validation Assay for Inhibitors of Leishmania Mexicana Pyruvate Kinase (AID 945);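 also: 0% = DMSO only neutral control wells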
How it was run: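 The enzyme is a highly purified E451W mutant of LmPYK used at 0.2 nM. It converts 0.5 mM PEP and 0.1 mM ADP over 1 h at room temperature; product ATP is quantified by luciferase luminescence relative to DMSO controls.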

[17] = target: Pyruvate kinase PKM (Homo sapiens) (UniProt P14618); assay: qHTS Assay for Activators of Human Muscle Pyruvate Kinase (AID 954; active = well fitted curve in the direction sought with a large enough effect, not every such curve was filed as active;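 also: 0% = uninhibited enzyme and -100% = no enzyme or full thiadiazolimine inhibition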)
How it was run: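 A coupled luminescent readout tracked ATP made from ADP by purified PKM2. Final conditions included 0.1 nM enzyme, PEP and ADP at 0.5 and 0.1 mM, pH 7.2 imidazole buffer with BSA, and a one-hour room-temperature reaction.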

[18] = target: Alpha-galactosidase (Coffea arabica) (UniProt Q42656); assay: Counterscreen for Glucocerebrosidase Inhibitors: qHTS Assay for Coffee Bean alpha-Galactosidase at pH 4.5 (AID 957);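 also: plate controls were enzyme alone for no effect and no enzyme for full effect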
How it was run: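 Enzyme is added first (2 nM final), then compounds titrated from 0.7 nM to 77 uM, then 80 uM 4-methylumbelliferyl alpha-D-galactopyranoside; after 20 min at room temperature a pH 10 NaOH/glycine stop precedes fluorescence reading at 365/440 nm.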

[19] = target: Alpha-galactosidase A (Homo sapiens) (UniProt P06280); assay: Counterscreen for Glucocerebrosidase Inhibitors: qHTS Assay for Human alpha-Galactosidase at pH 4.5 (AID 992); also: 0% is about no effect
How it was run: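 Citrate buffer pH 4.5, Tween-20 0.005%. Enzyme 2 nM, substrate 80 uM, 20 min RT. Stop pH 10. Fluorescence Ex 365/Em 440. AC50 by Hill fit.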

[20] = target: alpha-glucosidase (Oryza sativa, rice) (UniProt Q653V4); assay: Counterscreen for Glucocerebrosidase Inhibitors: qHTS Assay for Rice alpha-Glucosidase at pH 5.0 (AID 997);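 also: 0% = full activity with enzyme and -100% = basal without enzyme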
How it was run: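 Endpoint fluorogenic assay at pH 5.0: compounds (0.7 nM to 77 uM) titrated against 4 nM rice enzyme and 400 uM 4-MU-alpha-glucoside for 20 min at room temperature; NaOH/glycine stop, read ex 365/em 440 nm, Hill-fitted AC50.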

[21] = target: Alpha-galactosidase (Coffea arabica) (UniProt Q42656); assay: Counterscreen for Glucocerebrosidase Inhibitors: qHTS Assay for Coffee Bean alpha-Galactosidase at pH 5.9 (AID 998);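 also: plate controls were uninhibited enzyme for no effect and no-enzyme basal signal for full effect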
How it was run: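 In 50 mM citric acid pH 5.9 with 0.005% Tween-20, coffee bean enzyme hydrolyses 80 uM 4-MU alpha-D-galactopyranoside over 20 min at RT. Activity is normalized to controls; AC50 comes from Hill-modelled concentration-response data.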

[22] = qHTS Assay for Lipid Storage Modulators (AID 1519; calls by dose curve); conditions: Drosophila S3 cells, BODIPY lipid droplet/cell ratio, laser cytometry, cells loaded with oleic acid
How it was run: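 Cells seeded at 5,000 per well were treated with compounds over a concentration series and loaded with oleic acid (400 uM, as added). Lipid droplet fluorescence (488 nm excitation, 500-530 nm channel) was read by laser-scanning cytometry and normalized to 20 uM Triacsin C.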

[23] = target: DNA repair nuclease/redox regulator APEX1 (Homo sapiens) (UniProt P27695); assay: qHTS Validation Assay for Inhibitors of the Human Apurinic/apyrimidinic Endonuclease 1 (APE1) (AID 1705)
How it was run: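 Fluorogenic double-stranded THF abasic-site substrate (5'-TAMRA/3'-BHQ-2), 50 nM final. Enzyme preincubated with compound 15 min at room temperature, then substrate added. Kinetic fluorescence (ex 525/em 598 nm) read three times at 60 s intervals; activity taken as third-minus-first read difference.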

3',5'-cyclic-AMP phosphodiesterase 4B (Homo sapiens), sequence (Q07343 whole entry, looked up): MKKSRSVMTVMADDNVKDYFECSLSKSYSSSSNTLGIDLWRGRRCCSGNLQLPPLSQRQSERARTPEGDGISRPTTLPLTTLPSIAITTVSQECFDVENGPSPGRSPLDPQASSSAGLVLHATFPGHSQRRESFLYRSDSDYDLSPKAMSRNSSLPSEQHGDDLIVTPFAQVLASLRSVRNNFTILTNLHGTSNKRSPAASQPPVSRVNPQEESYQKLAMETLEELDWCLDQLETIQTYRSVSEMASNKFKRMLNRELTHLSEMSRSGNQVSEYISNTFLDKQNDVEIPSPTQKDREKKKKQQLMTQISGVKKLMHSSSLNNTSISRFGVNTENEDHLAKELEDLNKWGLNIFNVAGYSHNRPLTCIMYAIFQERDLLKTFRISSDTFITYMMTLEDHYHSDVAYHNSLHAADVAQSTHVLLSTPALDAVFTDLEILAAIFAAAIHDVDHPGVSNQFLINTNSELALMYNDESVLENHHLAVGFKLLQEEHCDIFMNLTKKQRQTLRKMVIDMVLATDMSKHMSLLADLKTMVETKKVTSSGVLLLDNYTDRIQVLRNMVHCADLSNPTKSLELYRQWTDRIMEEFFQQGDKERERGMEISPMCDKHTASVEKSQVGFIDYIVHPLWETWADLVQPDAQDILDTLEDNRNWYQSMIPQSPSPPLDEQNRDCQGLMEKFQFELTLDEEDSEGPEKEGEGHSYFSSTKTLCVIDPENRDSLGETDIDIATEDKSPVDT
Muscarinic acetylcholine receptor M1 (Rattus norvegicus), sequence (P08482 whole entry, looked up): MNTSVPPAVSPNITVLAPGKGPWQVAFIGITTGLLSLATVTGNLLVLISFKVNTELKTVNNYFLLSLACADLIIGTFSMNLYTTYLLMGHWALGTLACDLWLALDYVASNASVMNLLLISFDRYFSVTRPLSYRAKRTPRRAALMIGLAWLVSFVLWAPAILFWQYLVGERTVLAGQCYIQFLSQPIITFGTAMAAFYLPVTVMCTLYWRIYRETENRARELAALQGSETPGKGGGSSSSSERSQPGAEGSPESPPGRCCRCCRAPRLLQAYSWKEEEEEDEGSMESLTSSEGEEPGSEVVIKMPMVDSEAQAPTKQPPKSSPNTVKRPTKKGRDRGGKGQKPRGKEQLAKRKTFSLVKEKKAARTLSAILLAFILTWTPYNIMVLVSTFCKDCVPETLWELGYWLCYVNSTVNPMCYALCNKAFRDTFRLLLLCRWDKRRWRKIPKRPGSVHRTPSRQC
Alpha-galactosidase (Coffea arabica), sequence (Q42656 whole entry, looked up): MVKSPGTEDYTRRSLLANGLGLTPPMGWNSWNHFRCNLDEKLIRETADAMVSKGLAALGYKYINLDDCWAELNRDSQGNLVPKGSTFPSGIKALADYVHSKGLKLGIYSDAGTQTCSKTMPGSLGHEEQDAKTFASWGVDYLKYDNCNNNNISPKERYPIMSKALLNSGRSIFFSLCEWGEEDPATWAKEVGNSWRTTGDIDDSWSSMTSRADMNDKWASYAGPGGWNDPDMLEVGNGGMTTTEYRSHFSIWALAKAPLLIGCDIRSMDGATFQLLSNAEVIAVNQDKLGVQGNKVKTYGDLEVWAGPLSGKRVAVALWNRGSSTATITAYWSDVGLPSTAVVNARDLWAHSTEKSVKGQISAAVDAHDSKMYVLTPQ
Glucocorticoid receptor (Homo sapiens), sequence (P04150 whole entry, looked up, the tested form may be a part): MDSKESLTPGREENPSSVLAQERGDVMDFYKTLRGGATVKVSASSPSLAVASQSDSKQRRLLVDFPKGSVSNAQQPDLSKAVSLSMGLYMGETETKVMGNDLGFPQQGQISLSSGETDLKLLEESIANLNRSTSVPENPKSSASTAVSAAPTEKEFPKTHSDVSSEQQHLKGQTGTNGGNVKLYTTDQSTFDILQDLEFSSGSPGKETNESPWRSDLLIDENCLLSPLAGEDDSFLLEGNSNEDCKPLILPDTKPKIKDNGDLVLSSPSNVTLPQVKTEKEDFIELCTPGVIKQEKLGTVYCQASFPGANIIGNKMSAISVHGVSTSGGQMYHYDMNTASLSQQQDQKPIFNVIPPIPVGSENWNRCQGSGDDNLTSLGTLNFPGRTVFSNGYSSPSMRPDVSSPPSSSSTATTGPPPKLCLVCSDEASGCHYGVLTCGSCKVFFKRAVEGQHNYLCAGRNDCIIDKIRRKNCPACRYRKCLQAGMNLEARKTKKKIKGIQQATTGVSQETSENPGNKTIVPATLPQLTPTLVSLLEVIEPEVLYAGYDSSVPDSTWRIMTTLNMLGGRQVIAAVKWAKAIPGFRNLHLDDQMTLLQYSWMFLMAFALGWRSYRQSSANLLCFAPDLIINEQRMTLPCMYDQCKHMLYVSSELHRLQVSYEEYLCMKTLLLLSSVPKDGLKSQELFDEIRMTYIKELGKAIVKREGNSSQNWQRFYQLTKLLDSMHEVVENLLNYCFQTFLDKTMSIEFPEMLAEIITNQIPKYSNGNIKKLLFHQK
Cytochrome P450 1A2 (Homo sapiens), sequence (P05177 whole entry, looked up): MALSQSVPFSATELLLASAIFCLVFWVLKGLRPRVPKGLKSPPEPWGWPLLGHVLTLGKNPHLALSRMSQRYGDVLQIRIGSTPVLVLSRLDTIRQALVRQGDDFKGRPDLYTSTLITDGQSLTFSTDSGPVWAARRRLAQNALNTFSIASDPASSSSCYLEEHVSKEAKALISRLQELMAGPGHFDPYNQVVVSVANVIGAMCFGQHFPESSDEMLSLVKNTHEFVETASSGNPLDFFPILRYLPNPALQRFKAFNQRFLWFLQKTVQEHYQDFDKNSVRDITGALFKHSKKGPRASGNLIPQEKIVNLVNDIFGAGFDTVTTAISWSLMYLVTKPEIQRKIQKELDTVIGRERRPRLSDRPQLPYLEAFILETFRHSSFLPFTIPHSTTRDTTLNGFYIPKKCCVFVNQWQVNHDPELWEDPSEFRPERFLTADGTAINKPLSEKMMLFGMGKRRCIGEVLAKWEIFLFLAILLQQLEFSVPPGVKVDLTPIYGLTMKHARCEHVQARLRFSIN
Cytochrome P450 2D6 (Homo sapiens), sequence (P10635 whole entry, looked up): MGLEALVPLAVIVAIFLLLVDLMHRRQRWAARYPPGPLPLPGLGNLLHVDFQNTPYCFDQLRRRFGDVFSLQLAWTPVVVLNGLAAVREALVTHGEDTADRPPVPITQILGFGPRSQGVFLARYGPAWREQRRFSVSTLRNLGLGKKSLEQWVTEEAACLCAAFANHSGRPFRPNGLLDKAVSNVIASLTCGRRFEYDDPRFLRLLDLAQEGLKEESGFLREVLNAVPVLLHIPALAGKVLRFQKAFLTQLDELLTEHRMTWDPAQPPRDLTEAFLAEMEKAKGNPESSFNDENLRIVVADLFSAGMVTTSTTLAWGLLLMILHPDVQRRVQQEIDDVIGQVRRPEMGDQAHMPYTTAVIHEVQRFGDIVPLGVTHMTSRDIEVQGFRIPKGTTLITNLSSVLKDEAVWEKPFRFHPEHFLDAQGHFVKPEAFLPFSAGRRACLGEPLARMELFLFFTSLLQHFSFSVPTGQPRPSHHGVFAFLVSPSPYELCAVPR
Guanine nucleotide-binding protein G(i) subunit alpha-1 (Homo sapiens), sequence (P63096 whole entry, looked up): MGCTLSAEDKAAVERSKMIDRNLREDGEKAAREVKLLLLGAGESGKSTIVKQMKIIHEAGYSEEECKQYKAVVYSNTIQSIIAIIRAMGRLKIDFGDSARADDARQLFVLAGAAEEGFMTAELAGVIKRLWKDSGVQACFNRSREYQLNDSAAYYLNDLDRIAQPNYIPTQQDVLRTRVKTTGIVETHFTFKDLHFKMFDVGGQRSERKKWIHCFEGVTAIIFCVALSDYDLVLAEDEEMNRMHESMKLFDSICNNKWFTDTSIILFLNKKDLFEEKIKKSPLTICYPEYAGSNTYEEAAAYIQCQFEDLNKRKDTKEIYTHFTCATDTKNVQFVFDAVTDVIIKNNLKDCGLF
Cytochrome P450 2C9 (Homo sapiens), sequence (P11712 whole entry, looked up): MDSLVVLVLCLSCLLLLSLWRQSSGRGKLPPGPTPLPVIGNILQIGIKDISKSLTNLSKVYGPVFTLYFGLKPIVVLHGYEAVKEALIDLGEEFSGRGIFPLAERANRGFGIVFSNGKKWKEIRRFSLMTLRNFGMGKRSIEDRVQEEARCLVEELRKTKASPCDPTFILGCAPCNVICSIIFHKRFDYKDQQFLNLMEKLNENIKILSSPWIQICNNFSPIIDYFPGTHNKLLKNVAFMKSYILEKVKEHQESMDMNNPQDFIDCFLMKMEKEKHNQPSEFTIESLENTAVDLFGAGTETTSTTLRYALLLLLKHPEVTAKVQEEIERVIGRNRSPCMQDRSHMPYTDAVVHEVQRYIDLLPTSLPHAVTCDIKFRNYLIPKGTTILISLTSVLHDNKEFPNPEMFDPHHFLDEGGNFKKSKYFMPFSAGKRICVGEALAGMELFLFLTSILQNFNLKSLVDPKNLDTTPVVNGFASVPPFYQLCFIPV
Pyruvate kinase (Leishmania mexicana), sequence (Q27686 2-499 E452W): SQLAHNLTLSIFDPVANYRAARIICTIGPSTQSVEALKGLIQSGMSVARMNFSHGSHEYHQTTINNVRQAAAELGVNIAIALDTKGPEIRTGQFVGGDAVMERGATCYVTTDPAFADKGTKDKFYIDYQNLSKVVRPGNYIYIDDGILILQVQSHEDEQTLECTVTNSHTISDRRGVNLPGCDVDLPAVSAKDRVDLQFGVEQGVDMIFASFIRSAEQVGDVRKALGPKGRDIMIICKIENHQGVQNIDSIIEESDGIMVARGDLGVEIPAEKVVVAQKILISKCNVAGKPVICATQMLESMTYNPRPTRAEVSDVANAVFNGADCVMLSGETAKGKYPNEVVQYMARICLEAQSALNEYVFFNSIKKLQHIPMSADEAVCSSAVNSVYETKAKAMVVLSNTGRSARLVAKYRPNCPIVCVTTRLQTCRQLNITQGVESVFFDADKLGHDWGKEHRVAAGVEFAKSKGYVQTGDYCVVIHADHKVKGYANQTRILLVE

N[C@H](CCCCCP(=O)(O)O)C(=O)O
inactive: outcome [1] | Potency [2] | activity change, negative = inhibition [3] 7.92% and -0.366% | outcome [4] | Potency [5] > 46 µM | Potency [6] > 46 µM | outcome [7] | Potency [8] | outcome [9] | Potency [10] | Potency [11] | Potency [12] | outcome [13] | Potency [14] | Potency [15] | outcome [16] | outcome [17] | outcome [18] | outcome [19] | outcome [20] | outcome [21] | activity change, negative = inhibition ([22]; at 57.5 µM (top of the series)) -3.15% | Potency [23]
-11.8%: max response ([22]; measured here: cell count channel max response)
-15.1%: max response ([22]; measured here: lipid channel max response)
